Experimental data from PubChem BioAssay AID624351 (Southern Research Specialized Biocontainment Screening …, 2012).
Among all 2,400 compounds or so, about 1,400 (58%) were called active. So high a share suggests a set chosen from earlier hits. Some of the results follow. A number with no mark means an inactive call.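 The calls were made as follows: active = inhibition of 30% or more at any tested dose; inconclusive = primary hits over the limit that were never retested; inactive = the rest.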

assay: ADP Hunter readout inhibition without MgcRacGAP – biochemical, coupled enzyme counter-screen, artefact control for MgcRacGAP inhibitor project, dose response (AID 624351); conditions: fluorescence, no MgcRacGAP; series mostly up to 80 µM;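 also: signal is the ADP detection kit reading of free GDP without any GAP enzyme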;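 as to inhibition: 0% = median positive control wells and 100% = median negative control wells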

Compound	IC50	inhibition
CCc1ccc(NC(=O)CNCc2ccc(OC)c(OC)c2)cc1	inactive	–
NNc1ccc([N+](=O)[O-])c2[nH][nH]c(=O)c12	–	-1.61% [at 10 µM]
CCOC(=O)C1=C(O)/C(=C\c2ccc(O)c(OCC)c2)N=C1C	52.3 µM (active)	–
CCc1nn(C(C)C(=O)N2CCN(c3ccc(OC)cc3)CC2)c(=O)c2cc3occc3n12 (centres undefined)	inactive	–
Nc1ccc(N(c2ccccc2)c2ccc(N)cc2)cc1	9.3 µM (active)	–
COc1cc(-c2nc3ccc(C)cn3c2Nc2ccc3c(c2)OCCO3)ccc1O	34.4 µM (active)	–
O=C(CC(=O)Nc1ccc(Cl)c(Cl)c1)N/N=C/c1ccc(O)cc1	66.8 µM (active)	–
COC(=O)C1=C(O)/C(=C\c2ccc(O)c(OC)c2)N=C1C	20 µM (active)	–
Oc1ccccc1C=NC1=NN(c2cccc(C(F)(F)F)c2)CC1	16.9 µM (active)	–
O=C(Nc1ccc(O)cc1)c1cc2n(n1)C(C(F)(F)F)CC(c1ccco1)N2 (centres undefined)	28.7 µM (active)	–
CCc1ccc(O)c(N=Cc2ccccc2O)c1	37.4 µM (active)	–
Cn1cccc1/C=C1\SC(=Nc2ccc(O)cc2)NC1=O	62.7 µM (active)	–
COc1ccc2c(c1)-c1c(ssc1=S)C(C)(C)N2	33.6 µM (active)	–
CCCCCCCCCCCCCCCC(O)C[N+](C)(C)CCO (centres undefined)	inactive	–
COc1cc2c(cc1NC(=S)Nc1cccc3ccccc13)oc1ccccc12	36.9 µM (active)	–
CCOC(=O)c1ccc(S(=O)(=O)Nc2nc3cc(S(=O)(=O)NC4=NCCCCC4)ccc3s2)cc1	inactive	–
CCc1cc(/C(Cc2cscn2)=N\O)c(O)cc1O	52.1 µM (active)	–
COc1ccc(N=C2NC(=O)/C(=C/c3ccc(O)c(OC)c3)S2)cc1	24.1 µM (active)	–
COc1ccc2nc3cc(Cl)ccc3c(Nc3ccc(O)c(CN4CCN(C)CC4)c3)c2c1	82 µM (active)	–
COc1ccc(C(=O)/C=C/c2ccc(O)cc2)cc1	42.2 µM (active)	–
COc1ccc(-c2ncc3ccccn23)cc1OC	inactive	–
Cn1nccc1C(=O)Nc1ccc(OC(=O)c2ccnn2C)cc1	inactive	–
COc1cc(C=NNC(=O)c2ccccc2-n2cccc2)ccc1O	36.4 µM (active)	–
CC(C(=O)NC1CCCCC1)N1CCN(C)CC1 (centres undefined)	inactive	–
COc1cc(OC)c(OC)cc1CN1CCN(Cc2ccc(SC)cc2)CC1	inactive	–
COc1ccc(NC2CCCN(C(=O)CCc3cccc(F)c3)C2)cc1 (centres undefined)	72.9 µM (active)	–

Compound	IC50	inhibition
N=C1/C(=C/c2ccc(Br)o2)C(=O)N=C2SC(CC(=O)N3CCCC3)=NN12	inactive	–
O=C(Cc1coc2cc(O)ccc12)NNC(=O)c1ccc(Br)s1	35.2 µM (active)	–
Clc1cccc(-c2ccc(C=Nc3ccc(N4CCOCC4)cc3)o2)c1Cl	14.8 µM (active)	–
Fc1ccc(CN2CCN(C(c3ccccc3)c3ccccc3)CC2)cc1	inactive	–
CN(C)c1ccc(NS(=O)(=O)c2cc(Cl)ccc2Cl)cc1	50 µM (active)	–
N#CC1=C(Nc2ccccc2Cl)SC(c2ccccc2O)NC1=O (centres undefined)	inactive	–
COc1cc(CNc2ccc3[nH]c(=O)[nH]c3c2)ccc1OCc1ccccc1F	inactive	–
N#CC1=C(S)N(c2ccccc2)C(c2ccc(-c3cccc(Cl)c3)o2)NC1=O (centres undefined)	inactive	–
O=C1NC(=S)NC1=Cc1ccco1	inactive	–
CC(OC(=O)CCN=C1NS(=O)(=O)c2ccccc21)C(=O)Nc1ccc(N(C)C)cc1 (centres undefined)	50.9 µM (active)	–
S=c1[nH]nc2ccccn12	24 µM (active)	–
CCOc1cccc2cc(C(=O)Oc3ccc(OC)cc3)c(=O)oc12	inactive	–
CCOC(=O)COc1ccc2c(c1)C(=O)CC1(CCCCC1)O2	inactive	–
O=C(O)CCN1C(=O)/C(=C/c2ccc(-c3nc4ccccc4s3)o2)SC1=S	inactive	–
Cc1ccc(-c2cc(C(=O)N3CCN(c4ccc(O)cc4)CC3)c3ccccc3n2)cc1	83.4 µM (active)	–
CCOC(=O)/C(C#N)=C\c1ccc(O)c(OC)c1	52.1 µM (active)	–
Cc1ccsc1/C=N/Nc1cccc(C(=O)O)c1	72.9 µM (active)	–
O=C(COc1cccc2cccnc12)N/N=C/c1ccc(O)cc1	80 µM (active)	–
COc1cc(/C=C2\SC(=Nc3c(C)n(C)n(-c4ccccc4)c3=O)NC2=O)ccc1O	44.4 µM (active)	–
CCOc1cc(C=NNC(=O)CCCC(=O)NN=Cc2ccc(O)c(OCC)c2)ccc1O	55.2 µM (active)	–
Cc1ccc(-c2csc3n[nH]c(=S)n23)cc1	61.8 µM (active)	–
CNC(=S)N/N=C/c1ccc(N2CCOCC2)s1	inactive	–
Oc1ccc(C=NNc2ccccn2)c(O)c1	20.8 µM (active)	–
Cc1ccc(C2=NOC(=O)/C2=C\c2ccc(C)o2)cc1	inactive	–
Oc1ccc(CCc2ccccn2)cc1	44.9 µM (active)	–
CC1CC(C)(C)N(C(=O)CN2CCN(C)CC2)c2ccccc21 (centres undefined)	inactive	–

Compound	IC50	inhibition
Oc1ccc(/C=N/Nc2nccnc2Cl)c(O)c1	12.8 µM (active)	–
Cc1cc(=O)oc2c(O)c(O)ccc12	28.8 µM (active)	–
O=C(C1CCCN(Cc2cccnc2)C1)N1CCCCC1 (centres undefined)	inactive	–
COc1cc(/C=N/NC(=O)c2ccccc2NS(=O)(=O)c2cccs2)ccc1O	79 µM (active)	–
Cn1c(-c2cccc([N+](=O)[O-])c2)cnc1NCc1cccc([N+](=O)[O-])c1	inactive	–
COc1ccc(-c2cn[nH]c2-c2ccc(O)cc2O)cc1	47.9 µM (active)	–
CCN=c1scc(C)n1/N=C/c1cc(Br)c(O)c(OC)c1	28.7 µM (active)	–
CC(=O)Nc1ccc(OC(=O)c2cc3ccccc3oc2=O)cc1	inactive	–
COc1cc(C2NC(=O)C(C#N)=C(S)N2c2ccccc2)ccc1OC(C)C (centres undefined)	inactive	–
COc1cc(/C=C(\C#N)c2nc3ccccc3[nH]2)ccc1O	14.8 µM (active)	–
COc1cc(/C=C/C(=O)OCC(=O)c2ccc(OC(F)F)cc2)ccc1O	58.2 µM (active)	–
COc1ccc(CN2CCC(N(CCc3ccccc3)Cc3ccccc3)CC2)c(OC)c1	inactive	–
O=c1ccn(-c2ccccc2)[nH]1	51.3 µM (active)	–
COc1cc(/C=N/Nc2ncc(C(F)(F)F)cc2Cl)cc(OC)c1O	inactive	–
O=C1NC2c3c(I)sc(I)c3C(=O)C2O1 (centres undefined)	inactive	–
COCCNCc1nc2sc(C)c(-c3ccccc3)c2c(=O)[nH]1	inactive	–
COc1ccc(O/C(=N\S(=O)(=O)c2ccccc2)c2ccccc2)cc1	46.1 µM (active)	–
CCOC(=O)c1c(C)n(-c2ccc(C)cc2)c2ccc(OCC(O)CNCC3CCCO3)cc12 (centres undefined)	inactive	–
COC(C(=O)N/N=C(\C)CC(=O)Nc1ccc(N(C)C)cc1)c1ccccc1 (centres undefined)	47.7 µM (active)	–
N/C(=N\OC(=O)N1c2ccccc2Sc2ccccc21)c1ccccc1	inactive	–
CCOc1c(C=C(C#N)C#N)c2ccccc2n1CC	inactive	–
COc1ccc(NC2CCCN(C(=O)c3ccc(C(C)=O)s3)C2)cc1 (centres undefined)	80.4 µM (active)	–
CCOC(=O)c1sc(/N=C/c2ccc(O)cc2O)cc1C	24.7 µM (active)	–
COc1cc(/C=N/n2c(C)nc3ccccc3c2=O)ccc1O	43.1 µM (active)	–
O=[N+]([O-])c1cccc(CN2CCN(Cc3ccco3)CC2)c1	inactive	–
Cc1ccc(O)c(N=Cc2sc3ccccc3c2Cl)c1	39.7 µM (active)	–

Compound	IC50	inhibition
O=C(CN1CCN(C/C=C/c2ccccc2)CC1)Nc1ccccc1C(=O)NC1CC1	inactive	–
C[n+]1c(-c2ccccc2)cc2c(=Cc3ccccc3)c3ccccc3n21	inactive	–
Cc1ccc(CCC(=O)Nc2ccc(N(C)C)cc2)o1	57.5 µM (active)	–
O=C(O)c1cccc(N/N=C/c2cccs2)c1	62.5 µM (active)	–
Cc1nc2ncccn2c1-c1csc(Nc2ccc(O)cc2)n1	11.1 µM (active)	–
CN(c1ccc(O)cc1)c1nc(-c2cccnc2)cs1	19.9 µM (active)	–
CC(=O)N1CCN(c2ccc(NCc3ccco3)cc2)CC1	13.1 µM (active)	–
COc1cc(/C=C/C(=O)OCC(=O)N2CC3(C)CC2CC(C)(C)C3)ccc1O (centres undefined)	44.7 µM (active)	–
C=CCc1ccc(OCCOCCNCCCC)c(OC)c1	inactive	–
CC1CCN(CC(=O)Nc2ccc(S(=O)(=O)NC3CC3)cc2)CC1	inactive	–
O=c1[nH]c2ccccc2nc1/C=C/c1ccc(O)cc1	36.9 µM (active)	–
Nc1c(Cl)ncnc1N/N=C/c1ccc(O)cc1	15.1 µM (active)	–
COCCCNc1nc(=S)[nH]c2cc(OC)c(OC)cc12	74.1 µM (active)	–
COc1cc(/C=N/NC(=O)CNC(=O)c2ccc3c(c2)OCCO3)ccc1O	58.4 µM (active)	–
Cc1ncc(CO)c(/C=N/Nc2ccc(C(F)(F)F)cn2)c1O	inactive	–
Nc1ccc(-c2nc3ccc(N)cc3o2)cc1	44.4 µM (active)	–
Cc1cc(Cl)cc2sc(=S)[nH]c12	81.5 µM (active)	–
COc1cc(/C=N/n2c(-c3cc(C)[nH]n3)n[nH]c2=S)cc(OC)c1OC	61 µM (active)	–
Oc1ccc(/C=N/Nc2cc(N3CCOCC3)nc(N3CCOCC3)n2)cc1	49.2 µM (active)	–
CC(NS(=O)(=O)c1ccc(Cl)cc1)C(=O)OCC(=O)Nc1ccc(N(C)C)cc1 (centres undefined)	70.6 µM (active)	–
O=c1nc2s/c(=C\c3ccc(-c4ccccc4[N+](=O)[O-])o3)c(=O)n2nc1-c1ccccc1	inactive	–
O=C1N/C(=C\c2ccc(O)cc2)C(O)=C1C=NCc1ccccc1	16 µM (active)	–
CCOC(=O)c1sc2nc(CSc3ccccc3)nc(N3CCCN(C)CC3)c2c1C	inactive	–
CCCCN(CCCC)CCNC(=O)CSCc1ccc(C)cc1	inactive	–
CC1C(=O)NN=C1C(=O)N/N=C\c1ccc(O)cc1O (centres undefined)	37.7 µM (active)	–
CCN(CC)c1ccc(/C=N/NC(=O)OC)c(O)c1	62.6 µM (active)	–
